Experiment in all cases: MAPPIT interaction score (arbitrary units); higher = stronger binary interaction signal, active = hit call of the paper
For one experiment, the target named is corto. The conditions noted are these: pair source set: Lit-BM-16.
The target in another experiment is bru3. The conditions noted are these: MAPPIT configuration: N-N; pair source set: DPIM.
Another experiment addresses cathD. The conditions noted are these: MAPPIT configuration: N-N; pair source set: DPIM.
Another experiment concerns the target cactin. Particulars: MAPPIT configuration: N-N; pair source set: RRS.
The target in another experiment is cic. The conditions noted are these: pair source set: Lit-BM-16.
The next experiment has as its target rl. The conditions noted are these: MAPPIT configuration: N-N; pair source set: Curagen_high_conf.

Unmarked numbers belong to inactive results.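 The calls were made as follows: active = MAPPIT score above the 99th percentile of random reference set scores in the same batch; inactive = at or below it.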
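Also: HEK293T cells with Epo stimulation, STAT-responsive firefly luciferase reporter, fold induction versus unstimulated cells divided by the larger fold induction of two negative controls lacking either bait or prey.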

B1: corto (protein)
chain: MTMAACYANYDMSSLSHGMSALSALQQQQQQQQQQHSQTQQQHHHQQQQQHMYHAAVAAHQQQLLQQQQQQQHHRHHHQPANTSSSSNSRHSHAAATQTQVAAAVANSRQQQQQQQQQQQQQQQQQTASSNSNAAPAPSPQKDYSIPLHVDCSVEYELPNQPKPPAGQRVEPLLMIHPCYFRKMESQRRSPFVNNMHATARAVSSSSLSSGAALGGGGSGAAVATAPSSSAARRGARAATSAQQQQQQQQRYQQQQQQLRQQHQQMSQMSQQAHYPQQQSSLVRQHQQQQQQQQQQQRASSNQSQRQSQSQSQSQSHAANSAAAAAAQASIAAAAAGQWDQLAALAARTALTPHHMLHPHSHYAAKGSGGGAGGGKRDAMISGSYGQTAVASGKLQQSQVQQQQPQQQQQHCLPPPPWDATSMLMDRSPMATVPSNYQAGPDTNPMRLYSATPTAGAASGGSASVGGGGAVSGAGATGAVNTATDKLSGKYRQYLRSQRMHPYAAAASLNLAAAAAAAGQTSFVPFSSAATAVAATPTFQHLPQISCYNV
Turning to B1, the figures for the MAPPIT interaction score in the experiment with corto (MAPPIT configuration: N-C) and with corto (MAPPIT configuration: N-N) were 0.538 and 0.215, respectively.

B2: abs (protein)
chain: MAHVKRYRRSSKSSEEGDLDNEDYVPYVPVKERKKQHMIKLGRIVQLVSETAQPKSSSENENEDDSQGAHDVETWGRKYNISLLDQHTELKKIAEAKKLSAVEKQLREEEKIMESIAQQKALMGVAELAKGIQYEQPIKTAWKPPRYIREMSEEEREAVRHELRILVEGETPSPPIRSFREMKFPKGILNGLAAKGIKNPTPIQVQGLPTVLAGRDLIGIAFTGSGKTLVFVLPVIMFALEQEYSLPFERNEGPYGLIICPSRELAKQTHEIIQHYSKHLQACGMPEIRSCLAMGGLPVSEALDVISRGVHIVVATPGRLMDMLDKKILTLDMCRYLCMDEADRMIDMGFEEDVRTIFSFFKGQRQTLLFSATMPKKIQNFARSALVKPVTINVGRAGAASMNVTQQVEYVKQEAKVVYLLDCLQKTAPPVLIFAEKKQDVDCIHEYLLLKGVEAVAIHGGKDQEERSRAVDAYRVGKKDVLVATDVASKGLDFPNVQHVINYDMPDDIENYVHRIGRTGRSNTKGLATTLINKTTEQSVLLDLKHLLIEGKQEVPDFLDELAPETEHQHLDLGDSHGCTYCGGLGHRITECPKLEAVQNKQASNIGRRDYLSNTAADY
On to B2, for which the MAPPIT interaction score with bru3 was -0.236.

B3: Wdr24 (protein)
chain: MPDSVEDTSTISLRICLEGHANALALNKDNNQIALAGRSLLKVYSINSNGFTESCNMRGKNQNLSYSANDVAWSTLDSNLLATAATNGVVSVWDLSKFGRQKQLLVYNEHERTAHTVTFHSSEPNILISGSQDGTIKCFDIRSDKSINTYFCNSESVRDVKFSPHTQNIFSAVSENGTVQLWDMRKWDKCMVQFTAHYGPVYTCDWHPTRNWLATGSRDKQIKVWNMDGRPGLEHTIHTIAVVGRVKWRPERTYHIASCALVVDYSVHVWDIRRPYIPFASFNEHTNVTTGIAWQGSDSHCLLSISKDSTIYKHAFKDATRPALKANAQGASLGRFGDISFANKIKEYEPKTSGASNTKSSSFIRRKTNVAGSIQFHLDHSKMYKFMVNDTFSGYPLSESVSRPTQEHESFIGCARELVISGKKLSELCEHNAEVSKKYGKHNATTLWNFIKLFYGSNHFEPPFEHRSSFSNQKNPMNSRRATQVASDWPQQRTELGQDLNGNTPETAHEIDVANVDDDTLGSSGVEHPPTSSVILSETQIISEITFDNFELLRNGFIYVGPTECPKALAFPALHHDVQAARPQLDLKASDHEKSPPPHVPTVLKVSHVPPIPMWEPHKFVSDALMLMNDVGDVQTALTVLIALGEARKLLPIDDALVEHWFYTYVDQLHRYELWNEACEVINRSWLRSVQQLNQHSTAMHTNCGECGRPMGGKVGWYCDKCKSMQSAKCCVCGLIVRGVYAWCQGCSHGGHIEHLQKYFAKHSKCPKCGHLCAYS
Take B3: in the experiment with cathD, the MAPPIT interaction score is -0.0301.

B4: Gs1 (protein)
chain: MALRVAGLFLKKELVAPATQQLRLLRTGNTTRSQFLANSPNTALDKSILQRYRNLETPANRVQATYLWIDGTGENIRLKDRVLDKVPSSVEDLPDWQYDGSSTYQAHGENSDTTLKPRAIYRDPFKPGKNDVIVLCDTYSADGKPTASNKRAAFQAAIDLISDQEPWFGIEQEYTLLDVDGRPFGWPENGFPAPQGPYYCGVGADRVYARDLVEAHVVACLYAGIDFAGTNAEVMPAQWEFQIGPAGIKACDDLWVSRYILQRIAEEYGVVVTFDPKPMEGQWNGAGAHTNFSTKEMRADGGIKAIEEAIEKLSKRHERHIKAYDPKEGKDNERRLVGRLETSSIDKFSWGVANRAVSVRVPRGVATAGKGYLEDRRPSSNCDPYAVCNAIVRTCLLNE
B4: the MAPPIT interaction score with cactin is -0.185.

B5: rl (protein)
chain: MEEFNSSGSVVNGTGSTEVPQSNAEVIRGQIFEVGPRYIKLAYIGEGAYGMVVSADDTLTNQRVAIKKISPFEHQTYCQRTLREITILTRFKHENIIDIRDILRVDSIDQMRDVYIVQCLMETDLYKLLKTQRLSNDHICYFLYQILRGLKYIHSANVLHRDLKPSNLLLNKTCDLKICDFGLARIADPEHDHTGFLTEYVATRWYRAPEIMLNSKGYTKSIDIWSVGCILAEMLSNRPIFPGKHYLDQLNHILGVLGSPSRDDLECIINEKARNYLESLPFKPNVPWAKLFPNADALALDLLGKMLTFNPHKRIPVEEALAHPYLEQYYDPGDEPVAEVPFRINMENDDISRDALKSLIFEETLKFKERQPDNAP
Consider B5, for which the values for the MAPPIT interaction score with cic (MAPPIT configuration: N-C), in the experiment with cic (MAPPIT configuration: N-N) and in the experiment with rl were 0.149, 0.776 and 0.844, respectively.
